In the supplement of paper PMC6555819:

Columns and labels:
Experiment in all cases: PBM binding z-score (relative to random genomic background probes); higher = stronger binding; sequences stand for … in GC…GCGATTGACAGCGTAGAATGAAGG
[1] = system: FXR:RXRa (NR concentration 270 nM, RXRa partner concentration 90 nM)
Procedure, shortened: (§1)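 Each nuclear receptor dimer, without ligand, was incubated for 1 h on custom Agilent 4×180K protein-binding microarrays. Binding was detected with antibodies against each partner (one per run), and scanned fluorescence was regression-normalized. The binding z-scores are referenced to random human genomic background probes.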

[2] = system: LXRa:RXRa (NR concentration 270 nM, RXRa partner concentration 90 nM)
Procedure, shortened: as §1

[3] = system: LXRa homodimer (NR concentration 270 nM)
Procedure, shortened: as §1

[4] = system: LXRb:RXRa (NR concentration 270 nM, RXRa partner concentration 90 nM)
Procedure, shortened: as §1

[5] = system: LXRb homodimer (NR concentration 270 nM)
Procedure, shortened: as §1

[6] = system: PPARa:RXRa (NR concentration 270 nM, RXRa partner concentration 90 nM)
Procedure, shortened: as §1

[7] = system: PPARg:RXRa (NR concentration 180 nM, RXRa partner concentration 90 nM)
Procedure, shortened: as §1

[8] = system: PPARg:RXRa 270nM:90nM, anti-RXR (NR concentration 270 nM, RXRa partner concentration 90 nM)
Procedure, shortened: as §1

[9] = system: PPARg:RXRa 30nM:10nM, anti-RXR (NR concentration 30 nM, RXRa partner concentration 10 nM)
Procedure, shortened: as §1

[10] = system: PPARg:RXRa 90nM:30nM, anti-RXR (NR concentration 90 nM, RXRa partner concentration 30 nM)
Procedure, shortened: as §1

Sequence | PBM binding z-score [1] | PBM binding z-score [2] | PBM binding z-score [3] | PBM binding z-score [4] | PBM binding z-score [5] | PBM binding z-score [6] | PBM binding z-score [7] | PBM binding z-score [8] | PBM binding z-score [9] | PBM binding z-score [10]
CCGGCTGGGGCAAAGGTTACCATACTCAGTACGA | 1.59 | 1.59 | -0.197 | 2.03 | -1.05 | 4.48 | 8.25 | 7.31 | 6.14 | 7.57
CCTACTGGGCCAAAATGGTCATTGATGCCGATAA | -0.236 | -0.291 | -0.317 | -0.55 | -0.875 | 0.318 | 0.666 | 0.897 | -0.124 | 0.804
CAAACTAGGTCCCCGGAAGGTCAAAGTCCGCATG | 2.38 | 3.13 | 2.88 | 2.9 | 0.475 | 3.7 | 2.01 | 2.86 | 0.494 | 1.63
AGAATGAGGTTATACGTAGATCGGGGAAGAAAGT | 2.27 | 2 | 0.119 | 1.96 | 0.366 | 3.29 | 1.84 | 2.15 | 0.629 | 1.49
CCGAGTGGGGCATAAGGTTACCATAAGCCAGCCC | 0.498 | 1.86 | -0.512 | 0.83 | -1.04 | 2.05 | 2.19 | 3.09 | 1.06 | 2.66
GGAACGAAGGCAAAGTTGATAGCATCTGTCGACG | -0.685 | -0.726 | -0.64 | -0.769 | -1.04 | 1.16 | 2.69 | 4.58 | 2.36 | 4.01
TCGAGTAGGTTACGGGCATTCAGAATGGCGTCGA | 0.0323 | 0.894 | -0.574 | -0.0129 | -1.41 | 1.33 | 1.14 | 1.54 | 0.893 | 1.06
ATCTAAAGGTCGACGAGGTGAGTATACACCGTTT | 4.77 | 4.07 | 0.832 | 3.04 | 0.727 | 4.38 | 3.31 | 3.51 | 1.21 | 2.67
TAGCCTAGGTCAGATCGGGCCACTATACGCTATA | 2.45 | 1.34 | -0.308 | 0.919 | -0.028 | 1.65 | 0.925 | 0.87 | -0.128 | 0.49
TAGCCTAGGTCATTGAGCCAGTATAGTACGCATC | 4.4 | 3.31 | 0.78 | 2.32 | 0.252 | 3.48 | 1.95 | 1.97 | 0.417 | 1.11
CCTAGCTGGCCAGGGTCACTCAAGCATTTCGCTT | 1.96 | 1.65 | -0.664 | 1.94 | -1.02 | 2.99 | -0.0183 | 1.17 | -0.834 | -0.172
ATATGTAGGTTAGCTGGGGTCATCCAGACTAGGC | 4.52 | 5.5 | 2.24 | 4.39 | 0.905 | 5.22 | 5.73 | 5.6 | 2.9 | 4.8
CGTCCAATGTCAGAGAGGTCAGTGAATGCCGAGT | 2.31 | 2.29 | 1.37 | 2.24 | 0.168 | 2.69 | 0.78 | 1.62 | 0.224 | 1.18
ATACCAAGGTGATCGTGAGGTGGTTGATACTAAC | 0.375 | 0.57 | 0.0365 | -0.0432 | 0.00305 | 0.168 | 0.411 | 0.0619 | 0.226 | 0.142
CGAACTAGGTCAAGGACAGTGCATCTCCGCACGC | 3.37 | 2.49 | 0.582 | 1.38 | -0.386 | 4.35 | 7.23 | 6.31 | 3.38 | 5.86
AGACCGAGGGCAATGAGTTGATAGCACGGGTGGC | -0.192 | -0.0854 | -0.495 | -0.427 | -0.95 | 0.375 | 0.499 | -0.467 | -0.824 | -0.435
TCGAGTAGGTTACCAATGGGGCGTTCAGCTTTCT | -0.0945 | 0.41 | -0.684 | 0.47 | -0.564 | 1.09 | -0.0878 | 1.06 | 0.919 | 1.03
TGACTGAGGTTATAAGATCAGGGAACGTTGCAAA | 1.3 | 1.14 | -0.497 | 1.08 | -0.238 | 2.27 | 0.706 | 0.976 | 0.531 | 0.783
CGTCAAAGTTCAACTATGGTAACGTAAAGCACGC | 6.59 | 6.03 | 3.91 | 4.34 | 2.3 | 4.97 | 4.9 | 5.62 | 2.24 | 4.52
CTACCAAGGTGAACAAGGTCGTGGATTACTATTC | 1.7 | 1.56 | -0.154 | 1.73 | -0.448 | 2.96 | 1.5 | 1.61 | 0.053 | 0.918
CCGACTGGAGCAAGGTTACCATAACGCACAGCCA | -0.0203 | 0.559 | 0.116 | 0.511 | -0.797 | 1.01 | 1.3 | 1.66 | 0.181 | 0.892
TTACCAAGGTGAAAGTCGTTGATCCCTCTGTAGA | 0.729 | 0.757 | -0.418 | 0.587 | -0.747 | 2.1 | 0.615 | 1.61 | 0.371 | 1.12
GGAACGAGGGCATTCGAGTTGAAAGCATGGCGAT | 1.15 | 2.67 | -0.268 | 0.406 | -1.04 | 1.85 | 0.762 | 0.887 | -0.332 | 0.259
GATACAGGGTCAGCAAGAGGCCAGAGTATGGAAA | 4.96 | 3.07 | -0.295 | 2.49 | -0.626 | 4.8 | 3.55 | 3.6 | 1.29 | 2.37
